Results on eight compounds are retold here after publication PMC5540273 (PLoS ONE, 2017).

What all share (conditions): concentration: 1 μM, replicates: in singlicate; n = 1
In assay [1] the test system is MAP3K4.
For assay [2], the system named is MAP4K2.
Assay [3] deals with MAP4K3.
The subject of assay [4] is MAP4K4.
Assay [5] concerns MAP4K5.
Assay [6] deals with MAPKAPK2.
The test system of assay [7] is MAPKAPK5.
Assay [8] concerns MARK1.
Assay [9] concerns MARK2.
The subject of assay [10] is MARK3.
The subject of assay [11] is MARK4.
Assay [12] concerns MAST1.
Assay [13] deals with T1, MEK1.
T1 construct: gene MAP2K1

Assay [14] deals with T2, MEK2.
T2 construct: gene MAP2K2

Assay [15] relates to T3, MEK3.
T3 construct: gene MAP2K3

Assay [16] has as its system T4, MEK4.
T4 construct: gene MAP2K4

Assay [17] deals with T5, MEK5.
T5 construct: gene MAP2K5

Assay [18] deals with T6, MEK6.
T6 construct: gene MAP2K6

The subject of assay [19] is MELK.
The test system of assay [20] is MERTK.
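Also: KINOMEscan kinase panel screen.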

Take `COc1ccc(-n2cnc3c(N)ncnc32)cc1` [SKF-97236]: the “%Inh” value in assay [1] came to 0%; in [2] it was 22%; in assay [3], 0%; in assay [4] it was 17%; in assay [5] it was 19%; in assay [6], 15%. Moreover, the “%Inh” value in assay [7] is on record as 0%; in assay [8] it was 15%; in assay [9] it was 0%; in [10], 0%; in assay [11] it was 19%; in [12], 0%. Moreover, the “%Inh” value amounted to 0% in assay [13]; 0% in assay [14]; 11% in assay [15]; 29% in assay [16]; 56% in [17]; 0% in assay [18]. For the same compound, the entries for the “%Inh” value in [19] and in [20] were 0% and 35%, respectively.

As to `CCCC(=O)Nc1n[nH]c2ncc(-c3cccc4ccccc34)cc12` [SB-642057], the “%Inh” value in assay [1] is listed as 34%; in [2] it was 0%; in [3], 12%; in assay [4], 8%; in assay [5], 7%; in [6], 8%. Besides, the “%Inh” value in [7] is 0%; in assay [8], 2%; in assay [9], 0%; in assay [10] it was 0%; in assay [11], 0%; in [12], 0%. The “%Inh” value in [13] worked out at 4%; in assay [14], 8%; in assay [15] it was 0%; in assay [16] it was 0%; in assay [17], 12%; in assay [18], 0%. In addition, the “%Inh” value in assay [19] stood at 33%; in [20], 0%.

Take `Cc1nc(N(C)[C@H]2CN(C(=O)CC#N)CC[C@H]2C)c2cc[nH]c2n1`: the “%Inh” value came to 12% in [1]; 1% in assay [2]; 0% in [3]; 0% in [4]; 0% in assay [5]; 0% in [6]. Further, the “%Inh” value was determined as 10% in [7]; 9% in assay [8]; 0% in assay [9]; 0% in [10]; 12% in [11]; 0% in assay [12]. Moreover, the “%Inh” value in assay [13] worked out at 2%; in [14], 4%; in [15] it was 10%; in [16], 0%; in assay [17], 0%; in assay [18] it was 0%. Also, the “%Inh” value is reported as 0% in assay [19] and 24% in [20].

For the compound `COc1cc(Nc2nccc(N3CCC(NC(=O)C(C)c4ccc(Cl)cc4)C3)n2)cc(OC)c1OC` (stereo not shown) [GSK1379757], the “%Inh” value in assay [1] came out at 0%; in [2], 0%; in assay [3], 0%; in [4] it was 8%; in [5], 5%; in assay [6], 14%. Moreover, the “%Inh” value in assay [7] stood at 0%; in assay [8], 0%; in [9], 0%; in [10], 0%; in assay [11] it was 11%; in assay [12] it was 0%. Further, the “%Inh” value in assay [13] stood at 0%; in assay [14], 0%; in assay [15], 0%; in [16], 5%; in assay [17], 59%; in assay [18], 0%. Besides, the “%Inh” value in assay [19] is recorded as 6%; in assay [20], 0%.

`C[C@@H]1CC[C@H](C(=O)NC2CCCCC2)CN1c1cc(-c2ccc3c(N)n[nH]c3c2)nc(N)n1` [GSK2291363]: the “%Inh” value in assay [1] is 28%; in assay [2], 0%; in assay [3], 0%; in assay [4], 7%; in [5] it was 0%; in assay [6], 0%. The “%Inh” value in [7] was 0%; in assay [8], 3%; in assay [9], 3%; in assay [10], 0%; in assay [11] it was 11%; in [12], 0%. For the same compound, the “%Inh” value in assay [13] is recorded as 0%; in assay [14], 0%; in assay [15] it was 18%; in assay [16], 27%; in assay [17], 35%; in assay [18], 9%. The “%Inh” value turned out to be 26% in assay [19] and 33% in assay [20].

`O=C(Nc1n[nH]c2nc(-c3ccccc3)c(Cl)cc12)C1CC1` [SB-734909]: the “%Inh” value in assay [1] was 5%; in [2] it was 0%; in [3], 15%; in assay [4], 1%; in [5], 9%; in [6], 22%. The “%Inh” value is on record as 0% in [7]; 30% in assay [8]; 0% in [9]; 0% in assay [10]; 25% in assay [11]; 12% in assay [12]. Besides, the “%Inh” value is 11% in assay [13]; 0% in assay [14]; 45% in [15]; 24% in [16]; 50% in [17]; 0% in assay [18]. The “%Inh” value in [19] and in assay [20] was 0% each time.

As to `COc1ccc(Nc2nccc(N3CCC(NS(=O)(=O)c4ccc(NC(C)=O)cc4)C3)n2)cc1` (stereo not shown) [GSK1379729], the “%Inh” value is recorded as 13% in [1]; 2% in assay [2]; 11% in [3]; 21% in assay [4]; 15% in assay [5]; 49% in assay [6]. For the same compound, the “%Inh” value in [7] amounted to 1%; in assay [8] it was 0%; in assay [9] it was 0%; in [10] it was 0%; in [11], 0%; in assay [12], 0%. In addition, the “%Inh” value is on record as 0% in assay [13]; 10% in assay [14]; 12% in assay [15]; 5% in assay [16]; 36% in assay [17]; 0% in [18]. For the same compound, the entries for the “%Inh” value in assay [19] and in assay [20] were 17% and 25%, respectively.

Regarding `CCC(=O)c1c(-c2ccccc2)c2cc(Cl)ccc2c(=O)n1Cc1ccc(C(=O)O)cc1`, the “%Inh” value in assay [1] is 0%; in assay [2], 12%; in [3], 0%; in [4] it was 0%; in assay [5] it was 0%; in [6], 0%. Further, the “%Inh” value in [7] amounted to 17%; in assay [8], 0%; in assay [9], 3%; in [10], 0%; in [11], 0%; in assay [12], 11%. Further, the “%Inh” value in assay [13] amounted to 0%; in assay [14], 3%; in [15], 0%; in assay [16] it was 0%; in [17], 0%; in [18], 0%. The “%Inh” value in [19] and in assay [20] was 0% in each case.
